Results filed as inconclusive are left out. Activity calls are given as the source filed them.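 The calls were made as follows, unless noted: active = dose-dependent loss of cell ATP signal giving a full or clear fitted curve, ranked by lower potency value; inconclusive = weak partial curve or response only at the top dose; inactive = no loss of viability signal.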
Assay: Cell Viability - Jurkat (AID 426);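 also: cells exposed to compound for 40 hours at 37 °C before ATP read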
Details: qHTS
How it was run: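 qHTS, 1536-well; Jurkat E6-1, 5000 cells/well, complete medium; cpd 40 hr, 37 °C; CellTiter-Glo 20 min RT; luminescence. AC50 by Hill fit.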
Potency is read from the fitted curve at half-maximal effect.

| Compound | Potency |
| --- | --- |
| Cc1ccnc2c1NC(=O)c1cccnc1N2C1CC1 | > 92 µM (inactive) |
| C[C@]12C=CC(=O)C=C1CC[C@@H]1[C@@H]2C(=O)C[C@@]2(C)[C@H]1CC[C@]2(O)C(=O)CO | > 92 µM (inactive) |
| O=C(N[C@H](CO)[C@H](O)c1ccc([N+](=O)[O-])cc1)C(Cl)Cl | > 92 µM (inactive) |
| CN(C)c1ccc(C(=C2C=CC(=[N+](C)C)C=C2)c2ccc(N(C)C)cc2)cc1 | 2.75 µM (active) |
| CC(=O)Oc1ccccc1C(=O)Nc1ncc([N+](=O)[O-])s1 | 30.6 µM (active) |
| O=C(O)c1cc(=O)[nH]c(=O)[nH]1 | > 92 µM (inactive) |

Assay: Cell Viability - HepG2 (AID 433; calls by dose curve;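 also: cells exposed to compound for 40 hours; potency for ATP loss meaning cytotoxicity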)
Details: qHTS
How it was run: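 ATP luminescence (CellTiter-Glo) after 40 h compound exposure, 37 °C, HepG2, 1500 cells/well, complete medium. Normalized: DMSO = basal, 100 uM tamoxifen = 100% inhibition. AC50 via standard Hill equation.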

| Compound | Potency |
| --- | --- |
| Cc1ccnc2c1NC(=O)c1cccnc1N2C1CC1 | > 92 µM (inactive) |
| C[C@]12C=CC(=O)C=C1CC[C@@H]1[C@@H]2C(=O)C[C@@]2(C)[C@H]1CC[C@]2(O)C(=O)CO | > 92 µM (inactive) |
| O=C(N[C@H](CO)[C@H](O)c1ccc([N+](=O)[O-])cc1)C(Cl)Cl | > 92 µM (inactive) |
| CN(C)c1ccc(C(=C2C=CC(=[N+](C)C)C=C2)c2ccc(N(C)C)cc2)cc1 | 8.58 µM (active) |
| N=C(N)c1ccc(OCCCCCOc2ccc(C(=N)N)cc2)cc1 | > 92 µM (inactive) |
| O=C(O)c1cc(=O)[nH]c(=O)[nH]1 | > 92 µM (inactive) |

Source: PubChem BioAssay (NCATS)
